Rows were chosen to be rich in hits. Some 3.9% of all compounds tested hit in one or more screens of this group.
esBAF inh: blocks esBAF chromatin remodeling in mouse ES cells; Bmi1-luciferase knock-in reporter, 24 h; 100% = twice the neutral-well signal; reporter increase, % at 12.5 µM; 2% of 350,000 active; in the data active = activation above about 40%; inconclusive = no clear call, values can overlap the other calls;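 note: 0% = median of the plate's neutral control wells and 100% = double that signal; a rise in the Bmi1 reporter signal indicates esBAF inhibition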
MITF TRPM1 HTS: activators of MITF-driven TRPM1 promoter activity in SK-MEL-5 cells. activation, % at 12.5 µM. AID 588334. SK-MEL-5 TRPM1-promoter luciferase, 24 h; % of positive control, neutral wells = 0. 0.75% of 300,000 active;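 active = mean activation of at least 80% with every replicate also reaching 80%; inconclusive = mean reaches 80% but some replicate falls short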;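 note: 0% = neutral control wells and 100% = parthenolide positive control wells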
HSF1 inh: HSF1 inhibition. NIH3T3-HGL HSE-luciferase, MG132-induced, luminescence 8 h; active compounds read low. activity change, negative = inhibition, % at 7.5 µM (by protocol). 0.77% of 300,000 active. AID 2098;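 active = more than half of replicate wells show activity change below -50%, luminescence cut by over half; inconclusive = some wells, but at most half, below -50%; inactive = no replicate well below -50%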;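 note: luciferase reports HSF-1 transcriptional activity via heat shock element; 0% = median of DMSO wells and -100% = zero luminescence signal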
Wnt act: Wnt/beta-catenin pathway activation. Wnt/beta-catenin reporter cell assay, activator, plate reader. activation, % at 9.35 µM. 1.2% of 300,000 active; in the data active = activation above about 30%, passing the limit was not always enough; inconclusive = no clear call, values can overlap the other calls;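 note: 0% = neutral control wells and 100% = positive control wells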
HSF1 activator: increases HSF-1 driven luciferase reporter signal; NIH3T3-HGL HSF-1 luciferase reporter, MG132, 8 h; 100% = twice DMSO control signal; activation, % at 9 µM; 1.7% of 300,000 active;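 active = mean replicate activation of at least 50% with a set share of replicates each reaching 50%; inconclusive = only one of those two conditions met; inactive = mean below 50% and too few replicates reaching it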;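 note: 0% = median of the neutral control wells and 100% = twice that signal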
* = called active by the depositor.

Screening COC(=O)C1=C(C)NC2=C(C(=O)CCC2)C1c1cn(Cc2ccc(Br)cc2)nc1-c1ccccc1 (configuration not stated) returned esBAF inh 5.2, MITF TRPM1 HTS -13.8, HSF1 inh 5.7, Wnt act -5.3 and HSF1 activator 24.2.
Screening O=C(O)CSc1ccccc1C(=O)O returned esBAF inh -9.2, MITF TRPM1 HTS -5.0, HSF1 inh -91.8*, Wnt act -1.1 and HSF1 activator -93.7.
`CC1(c2ccc(NC(=O)c3ccccc3F)cc2)CC1(Cl)Cl` (configuration not stated) gave esBAF inh 62.9*, HSF1 inh 13.7, Wnt act 19.4 and HSF1 activator 36.9.
For Cc1csc2ncc(C(=O)NCc3ccco3)c(=O)n12 the results were esBAF inh -3.7, MITF TRPM1 HTS -8.3, HSF1 inh -3.8 and HSF1 activator 0.5.
O=C(NC1CCC(O)CC1)c1ccc(-c2ccc(Cl)cc2)o1 (configuration not stated) was read as esBAF inh 63.7*, MITF TRPM1 HTS 73.7, HSF1 inh 12.2, Wnt act 26.1 and HSF1 activator 10.6.
For CC1(C)CC(=O)C=C(c2ccc(-c3ccccc3)cc2)C1=O the results were esBAF inh 77.8* and Wnt act -1.8.
For Cc1ccc(-c2csc(NC(=O)c3ccc(F)cc3)c2C(=O)O)cc1 the results were esBAF inh 59.3*, MITF TRPM1 HTS 51.5, HSF1 inh 19.2, Wnt act -0.5 and HSF1 activator 4.4.
For COc1cccc(OCCCCSc2ncccn2)c1 the results were esBAF inh 54.6*, MITF TRPM1 HTS 40.9, HSF1 inh 3.7 and HSF1 activator 9.2.
O=S(=O)(N1CCCCC1)n1nnc2ccccc21 was read as esBAF inh -0.9, MITF TRPM1 HTS -10.3, HSF1 inh -52.6* and HSF1 activator -63.6.
For COc1c(Cl)cccc1-c1cn2ccc(C)cc2n1 the results were MITF TRPM1 HTS 69.2, HSF1 inh 26.4, Wnt act 57.2* and HSF1 activator 57.8*.
`COc1ccc(/C=N/Nc2cc(OC)ncn2)cc1` gave MITF TRPM1 HTS 1.3, HSF1 inh 33.3, Wnt act 9.6 and HSF1 activator 68.5*.
`COc1ccc(C(=O)COC(=O)c2cccc(-n3cnnn3)c2)c(OC)c1` gave esBAF inh 56.1*, MITF TRPM1 HTS 92.1*, HSF1 inh 9.6, Wnt act 18.1 and HSF1 activator 26.4.
For COc1ccc(S(=O)(=O)N(C)CC(=O)N2CCC(C(N)=O)CC2)cc1Cl the results were MITF TRPM1 HTS 7.4, HSF1 inh 25.2 and HSF1 activator 66.0*.
Screening COc1ccccc1-c1cc2ccccc2[nH]1 returned esBAF inh 74.1*, MITF TRPM1 HTS 72.6, HSF1 inh 13.7 and HSF1 activator 25.5.
Screening C[C@@H]1CN([C@H](C)CO)S(=O)(=O)c2ccc(-c3ccc(F)cc3)cc2O[C@H]1CN(C)C(=O)c1ccccc1F returned esBAF inh -4.9.
Screening Cc1cccc(-n2cnc3c(c2=O)c2nc4ccccc4nc2n3Cc2ccco2)c1 returned esBAF inh 2.6, MITF TRPM1 HTS -0.5, HSF1 inh 101.4, Wnt act -2.2 and HSF1 activator 104.4*.
`O=c1c2ccccc2oc2cc(C#Cc3ccccn3)ccc12` gave esBAF inh -25.4, MITF TRPM1 HTS 25.0, HSF1 inh 40.3, Wnt act 34.4* and HSF1 activator 62.6*.
CCCNC(=O)[C@H]1[C@H](CO)[C@H]2Cn3c(cccc3=O)[C@H]2N1C(=O)C1CCC1 was read as esBAF inh -1.5.
CC(=O)NNC(=S)NC(=O)c1ccccc1 was read as MITF TRPM1 HTS -15.9, HSF1 inh -1.7, Wnt act -1.1 and HSF1 activator -4.2.
For Cc1cc(C)nc(N(C#N)CN2C(=O)c3ccccc3C2=O)n1 the results were esBAF inh 1.3, MITF TRPM1 HTS 4.1, HSF1 inh 2.3, Wnt act 0.6 and HSF1 activator 12.0.
`Cc1cccc(C)c1N1CCN(S(=O)(=O)c2ccc(F)cc2)CC1` gave esBAF inh -25.0, MITF TRPM1 HTS 14.6, HSF1 inh 14.3, Wnt act 0.8 and HSF1 activator 55.3*.
C[C@H]1CN([C@@H](C)CO)C(=O)c2cccc(NC(=O)Nc3ccc(F)cc3)c2O[C@@H]1CN(C)C(=O)Nc1ccccc1 was read as esBAF inh -0.6.

Source: PubChem BioAssay (Broad Institute)
